# GLA spleen mod: qHTS Assay for Inhibitors and Activators of Human alpha-Galactosidase From Spleen Homogenate; Alpha-galactosidase A (Homo sapiens), P06280; human spleen homogenate, 4MU-alpha-Gal fluorescence, 40 min; Potency, µM (series often up to 80 µM), for the others: at the top dose activity change, negative = inhibition, actives largely listed as inhibitors; 0.008% of 240,000 active;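 further: potency means the concentration at half of the fitted maximal effect; 0% = enzyme with vehicle and -100% = no enzyme basal signal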
# Target sequence (P06280 32-429 limits assumed): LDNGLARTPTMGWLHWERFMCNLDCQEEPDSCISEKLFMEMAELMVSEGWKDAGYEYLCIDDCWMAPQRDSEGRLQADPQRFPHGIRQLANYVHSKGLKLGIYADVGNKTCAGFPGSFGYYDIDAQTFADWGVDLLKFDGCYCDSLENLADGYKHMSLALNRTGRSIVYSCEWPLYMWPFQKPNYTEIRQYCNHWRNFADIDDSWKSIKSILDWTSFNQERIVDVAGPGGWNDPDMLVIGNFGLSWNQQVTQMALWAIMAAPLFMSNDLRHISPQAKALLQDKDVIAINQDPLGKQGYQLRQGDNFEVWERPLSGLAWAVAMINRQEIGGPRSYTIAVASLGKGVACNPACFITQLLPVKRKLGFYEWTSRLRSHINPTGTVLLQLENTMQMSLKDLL
#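 Inhibition or activation of alpha-galactosidase in human spleen homogenate is scored by 4-MU fluorescence after 40 min at 37C, pH 5.0, with 1 mM substrate. AC50s come from concentration-response fitted to the Hill equation.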
# ALDH1A1 inh: qHTS Assay for Inhibitors of Aldehyde Dehydrogenase 1 (ALDH1A1) | Aldehyde dehydrogenase 1A1 (Homo sapiens), P00352 | Purified ALDH1A1, NADH fluorescence, propionaldehyde substrate | Potency, µM (titrated, usually from 75.3 µM), for inactives: top-dose activity, negative = inhibition, hits mostly inhibitors | 7.3% of 220,000 active; active means well fitted inhibition curve with a large enough effect, not every such curve was filed as active; inconclusive means small, poorly fitted or top-dose-only effect, or another doubt; inactive means no such curve, though single readings can be large or run the other way;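 further: potency means the concentration at half of the fitted maximal effect; plate controls were no enzyme wells and a reference inhibitor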
# HPGD block: qHTS Assay for Inhibitors of HPGD (15-Hydroxyprostaglandin Dehydrogenase); 15-hydroxyprostaglandin dehydrogenase [NAD(+)] (Homo sapiens), P15428; Potency, µM, for inactives: top-dose activity change, negative = inhibition, most hits filed as inhibitors; AID 894, 2007; purified HPGD, NADH fluorescence kinetic, PGE2 substrate; 4.3% of 150,000 active; active means well fitted inhibition curve with a large enough effect, not every such curve was filed as active; inconclusive means small, poorly fitted or top-dose-only effect, or another doubt; inactive means no such curve, though single readings can be large or run the other way; further: potency means the concentration at half of the fitted maximal effect
# Target sequence (P15428 whole entry, looked up): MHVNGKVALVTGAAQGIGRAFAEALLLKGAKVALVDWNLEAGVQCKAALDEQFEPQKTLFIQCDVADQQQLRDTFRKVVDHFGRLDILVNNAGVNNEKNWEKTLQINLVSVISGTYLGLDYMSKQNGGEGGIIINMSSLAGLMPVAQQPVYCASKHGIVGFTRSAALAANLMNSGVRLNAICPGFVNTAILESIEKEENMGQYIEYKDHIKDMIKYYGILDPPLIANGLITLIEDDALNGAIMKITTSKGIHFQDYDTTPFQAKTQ
#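 20 nM HPGD preincubated 15 min at room temperature with compound in 50 mM Tris-HCl pH 8, 0.01% Tween 20. Started with 1 mM NAD+ and 30 uM prostaglandin E2; NADH fluorescence (360/450 nm) read 5 times over 30-s intervals, last minus first.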
# PNC assembly inh: High Content Assay for Compounds that inhibit the Assembly of the Perinucleolar Compartment | PC3M PTB-GFP, PNC prevalence imaging, 16 h; hits give low values | activity change (PNC), negative = inhibition, % at 10 µM | 3.1% of 140,000 active | AID 2417, 2010;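 active means readout at or below -70, meaning at least 70% loss of cells showing the perinucleolar compartment, a nuclear body marking cancer cells; inconclusive means readout between -30 and a set limit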;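 further: plate controls were DMSO wells for no effect and camptothecin positive control wells for full effect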
#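 PC3M cells stably expressing PTB-GFP, 750–1000 cells/well, treated 16 h at 37 °C with compound (23 nl of library stock), in duplicate. After paraformaldehyde fixation and Hoechst stain, imaged at 20x; PNC prevalence scored by image analysis.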
# GLA inh pH 4.5: qHTS Assay for Inhibitors of Human alpha-Galactosidase at pH 4.5; activity change, negative = inhibition, % at 105 µM; Alpha-galactosidase A (Homo sapiens), P06280; 230,000 tested, under 10 active; purified enzyme, 4-MU-alpha-Gal fluorescence, pH 4.5;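 further: 0% = full activity with enzyme and -100% = basal without enzyme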
# 12-hLO inh: qHTS Assay for Inhibitors of 12-hLO (12-human lipoxygenase); Polyunsaturated fatty acid lipoxygenase ALOX12 (Homo sapiens), P18054; purified 12-hLO, xylenol orange hydroperoxide absorbance; Potency, µM (series often up to 57.1 µM), without a hit: top-dose activity change, negative = inhibition, actives largely listed as inhibitors; 0.12% of 150,000 active; further: potency means the concentration at half of the fitted maximal effect; nearly all actives have a fitted effect of over 55% in size
#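 Hydroperoxide formation by human 12-lipoxygenase from 40 uM arachidonic acid was followed colorimetrically via ferric-xylenol orange complex, using the 573/405 nm absorbance ratio. Enzyme concentration was 150 nM, with 30 min reaction at room temperature.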
# * marks the source's active call; other numbers are inactive results; ? = inconclusive; / = not tested or not shown; [ ] = another dose, or the depositor's remark. This is a sample that favours compounds with a hit; in the whole collection about 10% have one here. Unless noted, the call rests on the fitted dose curve; in most records, active means well fitted curve in the direction sought with a large enough effect; inconclusive means small, poorly fitted or top-dose-only effect, or another doubt; inactive means no such curve, though single readings can be large; an effect the other way counts as inactive or inconclusive. Unless noted, on the % scale 0 is the no-effect control and ±100 the full control effect.
SMILES,GLA spleen mod,ALDH1A1 inh,HPGD block,PNC assembly inh,GLA inh pH 4.5,12-hLO inh
Cc1nnc(NC(=O)c2ccc3c(c2)C(=O)N(CC2CCCO2)C3=O)s1 (configuration not stated),2%,?,-2%,-90*,3,2%
COC(=O)c1ccc(C(/C=C/[C@@H](C)C(=O)NCc2ccc(OC)c(O)c2)NC(=O)OCc2ccccc2)cc1 (some centres not stated),-3%,?,-15%,/,-15,-5%
CCN(CC)CCCNC(=O)c1ccc(-n2c(=O)c(=O)[nH]c3ccccc32)cc1,/,0%,-3%,/,/,3%
COc1ccccc1NC1=CC(=O)CC(c2ccccc2)C1 (configuration not stated),9%,-14%,-6%,-96*,-1,-2%
CCN(CC)c1ccc(/C=N\N2CCN(Cc3ccc(C)cc3)CC2)cc1,9%,0.79µM*,/,/,-22,/
O=C(O)c1ccccc1SC1CC(=O)N(c2cccc3ccccc23)C1=O (configuration not stated),7%,/,/,/,5,/
COc1cc(C2=NOC(C(=O)NCc3ccco3)C2)cc(OC)c1OC (configuration not stated),1%,6%,-2%,?,2,6%
CCCOC(=O)c1ccc(NC(=O)c2ccoc2C)cc1,6%,?,32µM*,?,-4,7%
Cc1ccccc1OCCNC(=O)CSc1ccc(C(F)(F)F)cc1[N+](=O)[O-],3%,13µM*,25µM*,-9,1,0%
CS(=O)(=O)Nc1cccc(-c2nccc(Nc3ccc(F)cc3)n2)c1,4%,4%,/,/,/,/
CCOC(=O)CCNCC1COc2ccccc2O1 (configuration not stated),4%,7%,-4%,-92*,4,5%
COc1ccc(OC)c(C2=NOC(C(=O)NCC3CCCO3)C2)c1 (configuration not stated),3%,?,?,-5,-2,-4%
C[C@H](NCCN(C)C)[C@@H]1CCC2C3CCc4cc(O)ccc4[C@H]3CCC21C (some centres not stated),/,8%[13.5 µM],1%,/,/,3%[11.4 µM]
Cc1ccc(S(=O)(=O)NC(=S)NC2CCCCC2)cc1,8%,35µM*,/,/,-18,/
CCOC(=O)CC12CN3CN(C1)CC(CC(=O)OCC)(C3)C2=O,6%,12%,3%,?,-3,3%
Cc1sc2nc(COC(=O)c3ccc(N4CCCC4)c([N+](=O)[O-])c3)[nH]c(=O)c2c1C,3%,18µM*,-13%,0,-1,-1%
CCOC(=O)c1cccc(NC(=O)CNS(=O)(=O)c2cccs2)c1,6%,-5%,-10%,-100*,0,-1%
COc1cc(OC)cc(C(=O)Nn2cc(C(=O)Nc3c(F)cccc3F)c3ccccc3c2=O)c1,-4%,11%,-5%,-113*,0,-6%
CCN(Cc1cc(=O)n2ccsc2n1)c1cccc2ccccc12,13%,?,?,53,-10,1%
CN(CC(=O)NCCC1=CCCCC1)S(=O)(=O)c1ccc2c(c1)c(=O)n(C)c(=O)n2C,6%,32µM*,-10%,-18,12,0%
CCCCCCCN,-1%,-3%,-4%,/,/,-2%
COc1cc(-c2cccs2)cc(=O)c2c(C)oc(C)c12,4%,?,-12%,-96*,/,?
COc1ccc(N(C)S(=O)(=O)c2cccc(C(=O)NC3CCC(C)CC3)c2)cc1 (configuration not stated),6%,?,/,/,-3,/
O=C(CCSc1ccccc1)N1CCN(C(=O)c2ccco2)CC1,4%,22µM*,-14%,-91*,-3,5%
NC1CONC1=O (configuration not stated),6%,5%,-8%,/,0,-3%
SMILES,GLA spleen mod,ALDH1A1 inh,HPGD block,PNC assembly inh,GLA inh pH 4.5,12-hLO inh
COc1cccc(C(=O)NCCOc2cc(C)cc(C)c2)c1,-7%,16µM*,-9%,49,0,2%
Cc1ccc2nc(C)cc(C(=O)OCC(=O)c3ccc(Cl)c([N+](=O)[O-])c3)c2c1,-17%,20µM*,-19%,5,-3,-7%
COc1ccc(C(=O)OC(C(=O)c2ccc(C)cc2)c2ccccc2)cc1 (configuration not stated),5%,-1%,-11%,7,-4,4%
CN(C)C(CNC(C(=O)Nc1ccc([N+](=O)[O-])cc1Br)c1ccccc1)c1ccccc1 (configuration not stated),0%,?,/,/,1,/
O=C(Nc1ccc(Cl)c(Cl)c1)OCCNC(=O)c1ccncc1,8%,10%,/,/,-16,/
CCc1cc(C(=O)O)c(NC(=O)C(c2ccccc2)c2ccccc2)s1,3%,13µM*,-1%,-3,-2,-1%
O=C(CSc1nc2ccccc2nc1SCC(=O)N1CCCCC1)N1CCCCC1,-16%,10%,2.5µM*,-20,-2,-10%
CCCN(CCC)CC(=O)N1CC(=O)Nc2ccccc21,4%,/,/,/,7,/
COc1cccc(C(=O)N(C)c2nnc(-c3ccncc3)s2)c1,3%,0%,-12%,10,6,7%
CSc1oc(-c2ccc(F)cc2)nc1S(=O)(=O)c1ccccc1,4%,28µM*,?,-13,4,-4%
O=C(c1cccs1)N(Cc1ccco1)Cc1cc2ccccc2[nH]c1=O,-7%,?,-14%,-117*,5,-9%
Cc1ccc(C2=C(Cl)C(=O)C(c3ccc(C)cc3)=C(Cl)C2=O)cc1,/,-3%[13.5 µM],2.2µM*,/,/,-7%[11.4 µM]
CCN(CC)c1ccc(C(=S)NC2CCCCC2)cc1,7%,7.9µM*,/,/,-11,/
COC(=O)[C@@]1(Cc2ccc(OC)cc2)[C@H]2c3cc(C(=O)N(C)C)n(Cc4ccc(O)c(OC)c4)c3C[C@H]2CN1C(=O)c1ccccc1,3%,-8%,-9%,/,-5,-24%
COc1cccc(NC(=O)CN2CCN(S(=O)(=O)c3ccc(C(C)C)cc3)CC2)c1,3%,22µM*,-15%,-28,-15,2%
COc1ccccc1-c1cc(NCc2cnc(C)cn2)ncn1,-5%,?,/,/,/,/
O=C1/C(=C/c2ccc(O)c(O)c2)Oc2ccccc21,21%,/,/,/,/,/
S=c1[nH]cnc2scc(-c3ccc(Cl)cc3)c12,2%,/,/,/,2,/
Cc1ccc(-n2nc(C)c3c2OC(N)=C(C#N)C3c2ccoc2)cc1 (configuration not stated),4%,0.89µM*,-28%,-10,9,?

# Compound activity deposited in PubChem BioAssay by National Center for Advancing Translational Sciences (NCATS).
